Measured values: the supplement of paper PMC3334620
The full ranking holds about 33,000 sequences; the median of “E-score (-0.5 to 0.5)” is about -0.01, and the highest 2% start at about 0.26. The sample as a whole holds a higher share of the highest values than the screen did.

Target: Ste12 (UniProt P13574)
Experiment: PBM E-score (8-mer binding enrichment) (E-score (-0.5 to 0.5)); higher = stronger / more preferred TF binding
Settings: protein concentration: 200 nM; construct: GST-DNA-binding domain
Procedure, shortened: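 Each ungapped eight-base word and its reverse complement, pooled, received an E-score from the Universal PBM Analysis Suite. Underlying scans, normalised with masliner, recorded fluorescent anti-GST bound to GST-tagged yeast transcription factors. These were applied at about 100-200 nM to universal all-10-mer Agilent arrays double-stranded by primer extension.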

UniProt P13574, sequence (P13574 whole entry): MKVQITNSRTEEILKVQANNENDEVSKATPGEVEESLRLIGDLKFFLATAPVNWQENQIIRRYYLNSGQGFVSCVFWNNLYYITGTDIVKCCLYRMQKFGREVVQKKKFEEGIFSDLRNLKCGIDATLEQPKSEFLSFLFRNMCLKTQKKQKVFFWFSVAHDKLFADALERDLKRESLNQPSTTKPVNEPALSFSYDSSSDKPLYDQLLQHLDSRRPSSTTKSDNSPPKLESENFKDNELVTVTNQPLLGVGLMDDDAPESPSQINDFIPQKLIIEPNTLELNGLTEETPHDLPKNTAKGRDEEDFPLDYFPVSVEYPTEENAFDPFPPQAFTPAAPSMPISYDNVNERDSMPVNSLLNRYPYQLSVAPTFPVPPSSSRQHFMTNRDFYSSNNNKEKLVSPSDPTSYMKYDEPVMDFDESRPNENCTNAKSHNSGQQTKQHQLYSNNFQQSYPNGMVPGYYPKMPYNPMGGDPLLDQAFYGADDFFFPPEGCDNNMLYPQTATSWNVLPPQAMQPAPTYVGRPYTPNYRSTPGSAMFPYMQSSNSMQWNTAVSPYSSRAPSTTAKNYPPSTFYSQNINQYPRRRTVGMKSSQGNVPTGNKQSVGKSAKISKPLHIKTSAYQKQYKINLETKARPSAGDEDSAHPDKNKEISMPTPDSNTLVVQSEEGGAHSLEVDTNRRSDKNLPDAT

Sequence | PBM E-score
GGGTTTAA | 0.215
TAAAACGA | 0.134
AGACTACC | -0.179
ATCATTAA | 0.298
GCTGTGAA | -0.0834
CAGAAAAG | 0.186
TGAGGTAA | 0.128
ACCGATGC | -0.0639
TCTCTCAA | 0.0783
ATAAAGCC | 0.00222
AACGACCA | -0.0479
ATTAATTA | 0.237
GATCAACA | -0.0858
AATATAAT | 0.138
AATGTTAA | 0.102
CCCATCAG | -0.193
CCTGTTTC | 0.32
ATATTAGA | 0.0159
AATTTAAT | 0.159
ATTGAAGA | 0.00866
ACGGGCCC | -0.199
ACGCGCGC | 0.122

Sequence | PBM E-score
AAGTAGTG | -0.075
AAAACGGA | 0.273
GCGATTTA | 0.0399
AACAGCGC | -0.0225
AACTACTT | -0.00699
CTATATAC | 0.162
TGTTAAAA | 0.168
CTTTAAAC | 0.0682
CAAAAATC | 0.123
ACAAACCA | 0.00217
ATTGAGAG | -0.0617
AGTTTTAT | 0.275
GCCCGCCC | 0.257
GCATATCA | 0.0522
ACATAGCA | -0.115
CTAAAACC | 0.192
CGTTACAA | 0.314
TGGCCAAA | 0.0505
AGAAGAGC | -0.161
GGTCACAA | -0.022
AGCTGTTG | -0.0338
ACCACCCC | 0.0858

Sequence | PBM E-score
ATATATAC | 0.271
CAAACAGA | 0.12
AGAAGACA | -0.132
AGGGCGTA | -0.176
ACACTTCC | -0.0741
CTGTTTTA | 0.308
ATGCCTCC | -0.0978
CTGTAATA | 0.119
GTCCGGGA | 0.0647
AAATTTCA | 0.0583
AAAACAGA | 0.295
CGTTTCCA | 0.301
AAATAAAG | 0.172
AAATTCTC | 0.105
ATTTATTC | 0.121
TCGTTTCA | 0.467
AGTTAAAT | 0.163
AAGAGTTG | -0.149
CAACTTGA | 0.0746
GTTGAAAA | 0.206
CGGAAAAG | 0.0439
CAATCATC | -0.0782

Sequence | PBM E-score
CATTGAAA | 0.247
GAAAATTA | 0.206
AATGCTAG | -0.181
TAAGTGCA | -0.104
AATGTTTA | 0.174
GTGTGAAA | 0.307
AAAGTGGG | 0.182
GAGGATTA | 0.0342
CAAGTCTG | -0.0972
AAGAAAAG | 0.302
AACGAAAC | 0.314
AAACAAAT | 0.28
ACTAGGTG | -0.199
ATTAAACC | 0.156
AATGAACC | 0.105
CCGGCTAC | 0.0776
CGAGACAA | 0.0198
ATGTATCG | 0.0479
CGTAGCAA | 0.00941
TATGGTCA | -0.0454
ACCCTCAC | -0.029
AAAAAACG | 0.269

Sequence | PBM E-score
ATTTGCGG | 0.148
AGGTTTTG | 0.0633
ACGCTGTG | -0.038
ACCAGTCT | -0.25
ATCTCGAC | 0.0726
TCTTAAAA | 0.156
CCATGAAA | 0.252
ATGAAAAC | 0.349
ATATCATC | 0.141
ACGTTACA | 0.164
ACTGTTTC | 0.289
CCCCGCCC | 0.347
AGAGTTCA | -0.222
CCTTTCAG | -0.115
AACTATGG | -0.0761
GTTTTATA | 0.399
AACCCTGA | 0.305
GGCGAGGA | -0.178
TACTATCA | 0.13
GTATGAAC | -0.018
GTAATTTA | 0.223
